Data published in the supplement of paper PMC8387472.

Columns and labels:
Test in all cases: fraction of edited reads among all mapped reads; higher = more Cas9 editing
Settings in all cases: mESC; 2uM; 72 h treatment, harvest day 5
[1] = compound: CC(=O)O/N=C1\C(=O)N(Cc2cc(Cl)ccc2Cl)c2ccc(Cl)cc21
[2] = compound: CC(C)(C#N)c1ccc(N2C(=O)OCc3cnc4ccc(-c5cnc6ccccc6c5)cc4c32)cc1
[3] = compound: CCCCOc1c(C(=O)c2c(F)cc(C)cc2F)c[nH]c2nncc1-2
[4] = compound: CCN1CCN(CC(=O)Nc2ccc(-c3cccc4c(=O)cc(N5CCOCC5)oc34)c3sc4ccccc4c23)CC1
[5] = compound: CCc1c2c(nc3ccc(OC(=O)N4CCC(N5CCCCC5)CC4)cc13)-c1cc3c(c(=O)n1C2)COC(=O)[C@]3(O)CC [Irinotecan HCl Trihydrate]
[6] = compound: CCn1c(=O)c(-c2ccc(Cl)cc2Cl)cc2cnc(Nc3ccc(N4CCNCC4)c(F)c3)nc21
[7] = compound: CNc1ccc([N+](=O)[O-])c(Nc2ccc3[nH]ncc3c2)n1
Rifapentine = compound: CO[C@H]1/C=C/O[C@@]2(C)Oc3c(C)c(O)c4c(O)c(c(/C=N/N5CCN(C6CCCC6)CC5)c(O)c4c3C2=O)NC(=O)/C(C)=C\C=C\[C@H](C)[C@H](O)[C@@H](C)[C@@H](O)[C@@H](C)[C@H](OC(C)=O)[C@@H]1C [Rifapentine]
[8] = compound: COc1ccccc1-c1cc(Nc2cccc(CS(N)(=O)=O)c2)ncn1
[9] = compound: C[C@@H]1CN(CC(=O)Nc2ccc3c(c2)Cc2cccc(-c4cc(=O)cc(N5CCOCC5)o4)c2S3)C[C@H](C)O1
[10] = compound: Cc1cc(C)nc(SCC(=O)Nc2ncc(Cc3cccc4ccccc34)s2)n1
[11] = compound: Cc1ccc(C(=O)NCCCCCC(=O)Nc2ccccc2N)cc1
[12] = compound: Cc1cccc(CC(=O)N2CCc3c2ccc(-c2cn(C)c4ncnc(N)c24)c3F)n1
[13] = compound: NC(=O)c1ccc2nc(-c3ccc(Oc4ccc(Cl)cc4)cc3)[nH]c2c1 [Chk 2 inhibitor II (BML-277)]
Tucidinostat (Chidamide) = compound: Nc1cc(F)ccc1NC(=O)c1ccc(CNC(=O)/C=C/c2cccnc2)cc1 [Tucidinostat (Chidamide)]
Pemetrexed = compound: Nc1nc2[nH]cc(CCc3ccc(C(=O)N[C@@H](CCC(=O)O)C(=O)O)cc3)c2c(=O)[nH]1 [Pemetrexed]
[14] = compound: Nc1ncnc2c1c(-c1cnc3[nH]ccc3c1)nn2C1CCCC1
[15] = compound: O=C(c1cccc(Cl)c1F)N1CCN(Cc2cccc(Nc3nccs3)n2)CC1
Kenpaullone = compound: O=C1Cc2c([nH]c3ccc(Br)cc23)-c2ccccc2N1 [Kenpaullone]
Genistein = compound: O=c1c(-c2ccc(O)cc2)coc2cc(O)cc(O)c12 [Genistein]

Target	fraction of edited reads among all mapped reads [1]	fraction of edited reads among all mapped reads [2]	fraction of edited reads among all mapped reads [3]	fraction of edited reads among all mapped reads [4]	fraction of edited reads among all mapped reads [5]	fraction of edited reads among all mapped reads [6]	fraction of edited reads among all mapped reads [7]	fraction of edited reads among all mapped reads (Rifapentine)	fraction of edited reads among all mapped reads [8]	fraction of edited reads among all mapped reads [9]	fraction of edited reads among all mapped reads [10]	fraction of edited reads among all mapped reads [11]	fraction of edited reads among all mapped reads [12]	fraction of edited reads among all mapped reads [13]	fraction of edited reads among all mapped reads (Tucidinostat (Chidamide))	fraction of edited reads among all mapped reads (Pemetrexed)	fraction of edited reads among all mapped reads [14]	fraction of edited reads among all mapped reads [15]	fraction of edited reads among all mapped reads (Kenpaullone)	fraction of edited reads among all mapped reads (Genistein)
42.0 (DMSO control at this site: 1-bp insertion 0.145, MH deletion 0.655, edited 0.132) GGGCTAAACCTATGAGCACAGTAGAACTAAGGGTGGGTGGTGTAGCTAAAGAACTTGACCA	0.151	0.153	0.161	0.0618	0.191	0.139	0.184	0.27	0.187	0.0909	0.241	0.15	0.193	0.167	0.115	0.127	0.135	0.107	0.251	0.18
19.0 (DMSO control at this site: 1-bp insertion 0.121, MH deletion 0.101, edited 0.057) TCTGCAGGGGTCGGAACCCGGGGGCTAGGGCTATCCCGGGGGCTAGGGCTATTAGCGAACC	0.0656	0.0719	0.0679	0.0342	0.0806	0.0564	0.0687	0.0905	0.087	0.0476	0.112	0.0637	0.0933	0.0726	0.0662	0.0698	0.0701	0.0542	0.141	0.0811
0.0 (DMSO control at this site: 1-bp insertion 0.463, MH deletion 0.339, edited 0.14) AGGATTACCGAGACCTACGCGAACCGAAATCGCTGTCCGGTGCGCAAGCAGGGCTGGCGTC	0.147	0.154	0.172	0.0626	0.218	0.155	0.203	0.274	0.213	0.15	0.241	0.152	0.222	0.17	0.139	0.149	0.173	0.122	0.329	0.187
7.0 (DMSO control at this site: 1-bp insertion 0.128, MH deletion 0.374, edited 0.098) TACTCAACCGAGACCTACGCGAACCGAAATCGTATGCCGGTGCGCAAGCAGGGCTGGCGTC	0.117	0.115	0.118	0.0615	0.161	0.0955	0.135	0.19	0.126	0.0557	0.173	0.0971	0.138	0.128	0.1	0.1	0.096	0.0816	0.195	0.124
34.0 (DMSO control at this site: 1-bp insertion 0.184, MH deletion 0.385, edited 0.103) ATTATAGGACCCTGAGGGAGCAGAGATGTGGGAATGGGGGCCGAGCCAATTGTGATGTAAG	0.119	0.107	0.0942	0.0488	0.159	0.0937	0.114	0.157	0.129	0.0719	0.159	0.112	0.134	0.113	0.104	0.0912	0.0944	0.0799	0.18	0.112
5.0 (DMSO control at this site: 1-bp insertion 0.214, MH deletion 0.567, edited 0.105) CGCTGACCCGAGACCTACGCGAACCGAAATCGGCGACCGGTGCGCAAGCAGGGCTGGCGTC	0.13	0.128	0.133	0.0591	0.169	0.13	0.145	0.226	0.163	0.085	0.215	0.121	0.171	0.149	0.108	0.124	0.116	0.0928	0.248	0.157
38.0 (DMSO control at this site: 1-bp insertion 0.063, MH deletion 0.487, edited 0.17) GGGCTGGGTGCTAAAATGAGGAGCTCCAAGAAGACTGAGGTGAACCTGGAGGCCCCTGAGC	0.178	0.169	0.188	0.0737	0.243	0.147	0.206	0.26	0.204	0.107	0.27	0.178	0.197	0.187	0.181	0.167	0.146	0.128	0.316	0.198
35.0 (DMSO control at this site: 1-bp insertion 0.01, MH deletion 0.72, edited 0.098) CCACTTTTAGAGAGGGTGAAAATCATCAGTTATCATCAGGGCAACAAATTGCTTTCTCCTA		0.143		0.0527	0.166	0.111	0.148	0.208	0.151	0.0395	0.179	0.117	0.147	0.122	0.0981	0.104	0.108	0.0696	0.209	0.151
1.0 (DMSO control at this site: 1-bp insertion 0.521, MH deletion 0.323, edited 0.141) GTGTCACAGTGCACGAGTGACGGGATAATGTGCTGACAGGTAATTGATAGGCTTCCAACTT	0.144	0.154	0.163	0.0521	0.194	0.145	0.207	0.256	0.203	0.152	0.243	0.141	0.218	0.174	0.14	0.132	0.176	0.112	0.33	0.159
29.0 (DMSO control at this site: 1-bp insertion 0.084, MH deletion 0.745, edited 0.133) TTGATGAACTTCCTCTTCTTCTCATGTCTCCGGTCTCCGGTAGGCCACGTGCATGGCCACT	0.166	0.157	0.153	0.073	0.196	0.142	0.167	0.256	0.172	0.0736	0.239	0.147	0.189	0.165	0.129	0.13	0.144	0.0932	0.261	0.18
33.0 (DMSO control at this site: 1-bp insertion 0.008, MH deletion 0.771, edited 0.112) CATTAAGAGCAGCTGCCGGCCCCCAAGTGGACAGAGCTGGCCCTGCTGATTCAACAGTGCA	0.133	0.111	0.123	0.0458	0.162	0.115	0.126	0.211	0.163	0.0718	0.187	0.109	0.168	0.147	0.108	0.111	0.108	0.0838	0.237	0.146
15.0 GCGCCTCCAATGACCCAGTGGGATCCTACTCCATAATGGGATCCTGGGGATTCCTCGCTCC	0.105	0.0725						0.107			0.136	0.0776			0.0802					0.132
31.0 (DMSO control at this site: 1-bp insertion 0.315, MH deletion 0.329, edited 0.026) ACCTCCACAGGCTGGGTGGCCCGGAGGCTGGGCGGCCCGGAGGCTGGGCTGGGCGAGTATC	0.0285	0.0243	0.0286	0.0119	0.0428	0.0286	0.0363	0.0504	0.0355		0.0451	0.0289			0.0207	0.0406	0.0296	0.0243	0.0456	0.026
17.0 (DMSO control at this site: 1-bp insertion 0.112, MH deletion 0.348, edited 0.058) CCATAGCGCGATAAATATGACGGCTCATCCTGTATGACGGCTCATCCTGTATCAACTGTCC	0.0666	0.0797	0.0794	0.0411	0.0882	0.0594	0.0812	0.115	0.0964	0.0394	0.123	0.0669	0.086	0.0753	0.0619	0.0836	0.0703	0.0546	0.184	0.0864
46.0 TTAAGAGCAATGTTCACGCAACTTGAAATTATATCTGTGGTCTTCAAATTGTCTTTTGTCA		0.109	0.106				0.099	0.157				0.1			0.0602	0.136	0.105			0.116
32.0 (DMSO control at this site: 1-bp insertion 0.03, MH deletion 0.85, edited 0.898) AGAAGTCCAGGATCAGGGGGACTGGGGTCGGGAGGGTGGGGCAGGAAGGAAGCCAGAATCA	0.893	0.917	0.893	0.793	0.944	0.929	0.921	0.946	0.934	0.841	0.946	0.904	0.925	0.917	0.9	0.87	0.891	0.849	0.951	0.923
28.0 (DMSO control at this site: 1-bp insertion 0.035, MH deletion 0.77, edited 0.142) TGGTTCTTCCTTTGTAGAGAGTGTTCATCTGGGAATCTGGGACTTGGATGAGACAATCATT	0.171	0.174	0.171	0.0787	0.217	0.16	0.181	0.291	0.196	0.0747	0.267	0.152	0.212	0.19	0.126	0.14	0.153	0.11	0.297	0.198
27.0 CCAGAATTAGAACATATCATCTGGACCCTTTTCCATCTGGACCCTTTTCCAGCACACCCTG	0.0506	0.055	0.0501		0.0605		0.0612	0.0829	0.0745		0.0968	0.0456			0.0322		0.0403		0.141	0.0708
23.0 AGAACAAAGCGCTCATATAACGATATGGGGGGTTATGGGGGGTTGAATTGCTTCAGCACGA							0.981											0.94		
41.0 (DMSO control at this site: 1-bp insertion 0.022, MH deletion 0.754, edited 0.115) AAAGAGACAGCAGGTATGAATCCATCTTCCTGACCCTTGGGACCAGCCGGGGCAGTGAAGC	0.135	0.15	0.152	0.0542	0.19	0.126	0.162	0.23	0.171	0.0671	0.227	0.138	0.172	0.157	0.121	0.12	0.113	0.0798	0.25	0.169
